In PubChem BioAssay one finds composite z-score and z-score data, which are given here for 16 compounds.

The structures appear in SMILES notation. Active and inactive are the calls of the source.

A short description of assay [1]: binders of probe aFSTL3 on microarray, primary screen, stem cell growth factor project, biochemical, small-molecule microarray, fluorescence 635/667 (AID 1064).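 Further: measures binding of the biotinylated anti-FSTL3 antibody to printed compounds.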 Conditions: higher = more signal.
Assay [2] can be described thus: binders from COS7 lysate, DM2A8 probe, primary screen, torsin A project, cell lysate, small-molecule microarray, fluorescence 635/667 (AID 1065). Particulars: higher = more signal, COS7 lysate expressing mutant human TOR1A.
A short description of assay [3]: binders of probe aFGF2 on microarray, primary screen, stem cell growth factor project, biochemical, small-molecule microarray, fluorescence 635/667 (AID 1067).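 Further: measures binding of biotinylated aFGF2 protein to printed compounds on slides; z-score merges feature fluorescence and signal-to-noise across triplicate slides.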 Particulars: higher = more signal.
Assay [4] can be described thus: binders of probe aFGF10 on microarray, primary screen, stem cell growth factor project, biochemical, small-molecule microarray, fluorescence 635/667 (AID 1071).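 Further: score merges 667 nm spot intensity and signal to noise from triplicate slides.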 Conditions: higher = more signal.
Assay [5] deals with Neurogenic locus notch homolog protein 2 (Homo sapiens) (UniProt Q04721). Kind of assay: Notch2 binders on small-molecule microarrays, primary screen, biochemical, small-molecule microarray, 635 nm fluorescence, stem cell growth factors (AID 1073). Conditions: Notch2 binding, higher = more signal.
In assay [6] the target is Pro-neuregulin-1, membrane-bound isoform (Homo sapiens) (UniProt Q02297). Briefly: NRG1 binders on small-molecule microarrays, primary screen, psychiatric disease protein project, biochemical, small-molecule microarray, fluorescence 635/667 (AID 1075).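 Further: score combines 667 nm spot fluorescence with signal to noise.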 Conditions: NRG1 binding, 635 nm fluorescence, higher = more signal.
Assay [7] relates to Neuregulin-1 EGF-like domain. Kind of assay: binders of neuregulin-1 EGF-like domain, primary screen, biochemical, small-molecule microarray, 635 nm fluorescence (AID 1081).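 Further: binding of the protein to compounds printed on small-molecule microarray slides.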 Particulars: small-molecule microarray binding, higher = more signal.
Assay [8] can be described thus: FRG1 promoter luciferase signal modulators, primary screen, FRG1 inhibition for FSHD, cell-based, C2C12 myotubes, firefly/Renilla luciferase, luminescence (AID 1084). Particulars: higher = more signal, called active from +8 up or from −8 down.
The nature of assay [9]: binders of probe aFST on microarray, primary screen, stem cell growth factor project, biochemical, small-molecule microarray, fluorescence 635/667 (AID 1086).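 Further: score merges 667 nm fluorescence with signal-to-noise of each printed compound spot.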 Particulars: higher = more signal.
Assay [10] is described as follows: binders of probe aHhip on microarray, primary screen, stem cell growth factor project, biochemical, small-molecule microarray, fluorescence 635/667 (AID 1087).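 Further: score merges spot fluorescence at 667nm with spot signal to noise ratio.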 Particulars: higher = more signal.

Chain of Pro-neuregulin-1, membrane-bound isoform (Homo sapiens) (Q02297 whole entry, looked up, the tested form may be a part, canonical isoform): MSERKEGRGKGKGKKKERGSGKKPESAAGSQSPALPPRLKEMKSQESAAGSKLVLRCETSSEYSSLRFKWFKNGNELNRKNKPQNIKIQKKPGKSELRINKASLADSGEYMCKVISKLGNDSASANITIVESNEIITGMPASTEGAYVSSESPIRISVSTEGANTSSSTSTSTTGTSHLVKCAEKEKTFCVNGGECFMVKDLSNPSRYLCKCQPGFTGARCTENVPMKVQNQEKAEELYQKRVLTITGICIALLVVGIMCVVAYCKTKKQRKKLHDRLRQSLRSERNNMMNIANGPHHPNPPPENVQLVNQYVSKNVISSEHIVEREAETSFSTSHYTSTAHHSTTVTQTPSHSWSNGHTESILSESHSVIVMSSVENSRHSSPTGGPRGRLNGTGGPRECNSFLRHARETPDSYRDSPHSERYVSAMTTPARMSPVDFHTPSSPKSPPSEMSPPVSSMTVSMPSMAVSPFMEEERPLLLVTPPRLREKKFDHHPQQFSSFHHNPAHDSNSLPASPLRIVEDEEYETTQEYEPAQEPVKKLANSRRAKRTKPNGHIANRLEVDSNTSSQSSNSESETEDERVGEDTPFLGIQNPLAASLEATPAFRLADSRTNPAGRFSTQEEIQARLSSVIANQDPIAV
Chain of Neurogenic locus notch homolog protein 2 (Homo sapiens) (Q04721 whole entry, looked up, canonical isoform): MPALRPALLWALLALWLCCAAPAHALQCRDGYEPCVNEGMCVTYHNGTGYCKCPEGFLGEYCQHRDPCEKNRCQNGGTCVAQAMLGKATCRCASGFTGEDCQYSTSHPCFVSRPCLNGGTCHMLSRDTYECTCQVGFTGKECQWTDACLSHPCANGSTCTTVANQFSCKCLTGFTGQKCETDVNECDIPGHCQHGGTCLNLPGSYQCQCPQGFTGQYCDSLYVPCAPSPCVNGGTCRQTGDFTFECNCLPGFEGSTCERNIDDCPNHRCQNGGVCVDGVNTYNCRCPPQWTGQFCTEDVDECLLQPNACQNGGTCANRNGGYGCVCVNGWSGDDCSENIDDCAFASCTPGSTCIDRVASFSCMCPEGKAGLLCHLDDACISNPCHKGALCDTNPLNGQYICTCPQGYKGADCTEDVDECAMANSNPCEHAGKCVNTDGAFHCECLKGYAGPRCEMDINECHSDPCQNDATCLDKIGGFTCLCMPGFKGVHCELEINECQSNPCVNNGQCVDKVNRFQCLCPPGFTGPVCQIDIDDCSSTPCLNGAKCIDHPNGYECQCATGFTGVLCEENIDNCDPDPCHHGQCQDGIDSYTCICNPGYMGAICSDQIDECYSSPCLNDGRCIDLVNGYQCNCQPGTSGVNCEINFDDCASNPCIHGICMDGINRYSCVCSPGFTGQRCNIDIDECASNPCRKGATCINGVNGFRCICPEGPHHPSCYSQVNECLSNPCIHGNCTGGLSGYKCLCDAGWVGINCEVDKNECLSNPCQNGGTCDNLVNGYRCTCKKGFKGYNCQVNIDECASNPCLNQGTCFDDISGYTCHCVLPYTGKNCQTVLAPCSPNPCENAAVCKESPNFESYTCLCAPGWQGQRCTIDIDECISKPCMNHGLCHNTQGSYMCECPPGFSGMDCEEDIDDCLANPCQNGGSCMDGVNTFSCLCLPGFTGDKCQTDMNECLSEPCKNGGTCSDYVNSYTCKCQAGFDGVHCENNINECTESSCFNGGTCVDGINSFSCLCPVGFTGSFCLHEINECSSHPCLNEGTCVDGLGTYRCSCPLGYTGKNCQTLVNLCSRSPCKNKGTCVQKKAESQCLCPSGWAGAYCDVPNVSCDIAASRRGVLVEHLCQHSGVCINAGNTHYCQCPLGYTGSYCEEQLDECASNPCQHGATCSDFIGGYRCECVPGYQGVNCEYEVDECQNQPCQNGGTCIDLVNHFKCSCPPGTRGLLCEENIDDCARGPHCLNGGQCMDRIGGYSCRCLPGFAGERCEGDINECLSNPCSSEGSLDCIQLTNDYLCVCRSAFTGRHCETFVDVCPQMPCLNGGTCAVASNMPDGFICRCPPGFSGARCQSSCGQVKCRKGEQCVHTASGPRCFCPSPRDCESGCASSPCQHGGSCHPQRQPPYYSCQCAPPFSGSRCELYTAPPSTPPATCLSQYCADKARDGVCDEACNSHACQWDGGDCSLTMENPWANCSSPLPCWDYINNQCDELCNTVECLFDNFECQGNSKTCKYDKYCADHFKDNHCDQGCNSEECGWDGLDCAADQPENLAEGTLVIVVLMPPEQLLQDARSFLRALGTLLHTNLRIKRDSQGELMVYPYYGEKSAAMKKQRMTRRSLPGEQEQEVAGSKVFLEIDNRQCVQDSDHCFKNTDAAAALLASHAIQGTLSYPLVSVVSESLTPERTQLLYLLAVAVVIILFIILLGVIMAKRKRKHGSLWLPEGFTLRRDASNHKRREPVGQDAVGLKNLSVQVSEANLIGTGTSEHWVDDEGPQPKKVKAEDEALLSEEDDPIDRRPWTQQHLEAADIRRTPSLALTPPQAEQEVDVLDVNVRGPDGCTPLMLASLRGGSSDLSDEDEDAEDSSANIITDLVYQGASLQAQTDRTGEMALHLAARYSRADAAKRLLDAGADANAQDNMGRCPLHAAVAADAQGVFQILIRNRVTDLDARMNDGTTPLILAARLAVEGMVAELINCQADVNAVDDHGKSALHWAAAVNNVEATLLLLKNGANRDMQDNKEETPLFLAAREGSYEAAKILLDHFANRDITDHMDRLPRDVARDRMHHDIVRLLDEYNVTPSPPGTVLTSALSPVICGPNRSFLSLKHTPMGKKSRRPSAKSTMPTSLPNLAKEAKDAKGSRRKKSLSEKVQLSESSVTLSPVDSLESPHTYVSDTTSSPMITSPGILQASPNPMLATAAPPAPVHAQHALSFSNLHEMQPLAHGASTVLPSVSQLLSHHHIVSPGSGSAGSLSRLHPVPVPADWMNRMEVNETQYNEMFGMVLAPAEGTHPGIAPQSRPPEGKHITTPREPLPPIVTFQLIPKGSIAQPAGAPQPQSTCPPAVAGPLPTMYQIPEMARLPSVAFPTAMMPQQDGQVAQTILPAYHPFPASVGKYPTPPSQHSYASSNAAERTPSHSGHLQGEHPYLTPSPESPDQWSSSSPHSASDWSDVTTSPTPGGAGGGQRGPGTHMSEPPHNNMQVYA

On to `CCCCN1CC=CC23O[C@@H]4C=CCCOC(=O)C4[C@H]2C(=O)N(CCCO)[C@@H]3C1=O` (stereo not given in full), for which the composite z-score in assay [1] was -0.0115; in assay [2], -0.265; in [3] it was -0.147; in assay [4] it was -0.609; in assay [5], -1.08; in assay [6] it was -0.931. In addition, the composite z-score in assay [7] was -0.053; in [9] it was -0.277; in assay [10], -0.191. Besides, the z-score in assay [8] was 0.211 (inactive).
As for `C=CCN1Cc2ccccc2C[C@@]2(COC(c3ccc(OCCCO)cc3)=N2)C1=O`, the composite z-score in assay [1] is 1.12; in assay [2] it was 0.391; in assay [3] it was -0.0159; in assay [4], 0.0999; in assay [5] it was 1.19; in [6], 1.05. Moreover, the composite z-score is 1.31 in assay [7], 0.703 in [9] and 0.0749 in assay [10]. The z-score in assay [8] is -3.79 (inactive).
For the compound `CO[C@H]1O[C@H](CO)[C@@H](OC(=O)Nc2cccc(F)c2)[C@H](OC(=O)Nc2ccccc2-c2ccccc2)[C@@H]1OC(=O)Nc1ccccc1-c1ccccc1`, the composite z-score in assay [1] was -0.217; in assay [2] it was 0.568; in assay [3], 0.111; in [4], 0.669; in [5] it was 1.65; in assay [6] it was 1.75. Moreover, the composite z-score in assay [7] is 1.29; in [9] it was 1.02; in assay [10], -0.374. For the same compound, the z-score in [8] is 1.16 (inactive).
Take `COCCCNC(=O)[C@@]1(Sc2ccc(C)cc2)CC(=O)N(Cc2ccccc2)[C@@H]1c1ccc(CO)cc1`: the composite z-score in assay [1] is 0.178; in [2] it was 0.685; in [3] it was 0.0431; in assay [4] it was 0.738; in assay [5] it was -0.774; in assay [6], 0.505. The composite z-score was -0.233 in assay [7], -0.217 in assay [9] and 0.0347 in assay [10]. In addition, the z-score in [8] is -1.53 (inactive).
With `COC(=O)c1c(CC[C@@H](CO)NC(=O)Nc2ncn[nH]2)oc(C(=O)Cc2ccccc2)c1C(=O)OC`, the composite z-score was -0.468 in assay [1]; -0.0764 in assay [2]; -0.214 in assay [3]; 0.511 in [4]; 1.21 in [5]; 0.163 in assay [6]. The results for the composite z-score in [7], in assay [9] and in assay [10] were 0.778, 0.524 and 0.0722, respectively. Moreover, in assay [8], the z-score was 0.004 (inactive).
Regarding `COCCn1c(C(=O)N(C)C)cc2c1C[C@H]1CN(C(=O)c3ccccc3)[C@@](Cc3ccc(F)cc3)(C(=O)OC)[C@@H]21`, the composite z-score is 0.0407 in assay [1]; -0.0248 in assay [2]; 0.203 in assay [3]; 0.651 in assay [4]; 1.56 in assay [5]; 1.11 in assay [6]. Besides, the composite z-score was 0.998 in [7], 0.576 in [9] and -0.0347 in assay [10]. In addition, the z-score in assay [8] was 0.592 (inactive).
`CO[C@H]1O[C@H](CO)[C@@H](OC(=O)Nc2ccccc2-c2ccccc2)[C@H](OC(=O)Nc2ccccc2-c2ccccc2)[C@H]1OC(=O)Nc1ccccc1-c1ccccc1`: the composite z-score in [1] was -0.0136; in [2], 1.68; in assay [3] it was 0.17; in [4], 1.17; in [5] it was 1.4; in [6], 0.885. The values for the composite z-score in [7], in assay [9] and in assay [10] were 1.42, 0.374 and 0.245, respectively. In assay [8], the z-score is 0.849 (inactive).
For `COc1ccc(C#Cc2ccc3c(c2)[C@]2(C(=O)N3)[C@H](c3ccc(OCCO)cc3)N3[C@H](c4ccccc4)[C@H](c4ccccc4)OC(=O)[C@H]3[C@@H]2C(=O)Nc2nc3ccccc3s2)cc1`, the composite z-score was 0.244 in assay [1]; 0.664 in assay [2]; -0.0167 in assay [3]; 0.71 in [4]; 1.07 in assay [5]; 2.24 in [6]. In addition, the composite z-score was 1.13 in assay [7], 0.667 in assay [9] and -0.181 in assay [10]. Besides, the z-score in assay [8] is 3.55 (inactive).
As to `COCCOC(=O)N1C(=O)[C@@]2(c3cc(C#CCCO)ccc31)[C@H](c1ccc(O)cc1)N1[C@H](c3ccccc3)[C@H](c3ccccc3)OC(=O)[C@H]1[C@@H]2C(=O)N1CCCCCCC1`, the composite z-score in assay [1] worked out at 2.58; in assay [2], 1.07; in assay [3], 0.2; in [4], 1.04; in assay [5], 1.33; in [6] it was 0.853. For the same compound, the figures for the composite z-score in assay [7], in assay [9] and in assay [10] were 1.14, 2 and 0.7, respectively. In addition, the z-score in assay [8] is -0.73 (inactive).
On to `C=C(C(=O)CC[C@@H](OC(=O)c1cccnc1)c1ccc(OCCO)cc1)C(C)C`, for which the composite z-score in assay [1] was -0.408; in assay [2] it was -0.294; in [3] it was -0.113; in assay [4] it was 1.27; in assay [5] it was -0.121; in assay [6], 0.739. The results for the composite z-score in assay [7], in assay [9] and in assay [10] were 1.06, 0.128 and -0.0994, respectively. Further, the z-score in assay [8] was -2.68 (inactive).
Turning to `C=CC[C@@]1(C(=O)NCCN2CCOCC2)N=C(c2ccc(OCCCO)cc2)O[C@@H]1c1ccccc1CN=[N+]=[N-]`, the composite z-score was 1 in assay [1]; 0.812 in [2]; -0.0524 in assay [3]; 0.455 in [4]; 0.674 in [5]; 1.26 in assay [6]. The composite z-score came to 1.29 in assay [7], 1.65 in assay [9] and 0.0989 in assay [10]. In addition, in assay [8], the z-score was -0.484 (inactive).
For `O=C1O[C@@H](c2ccccc2)[C@@H](c2ccccc2)N2[C@@H](c3ccccc3OCCO)[C@]3(C(=O)Nc4ccc(C#CC5(O)CCCCCC5)cc43)[C@@H](C(=O)NC[C@H](O)c3ccccc3)[C@H]12`, the composite z-score in assay [1] stood at 1.99; in assay [2], 0.142; in assay [3] it was 0.0924; in assay [4], 1.03; in assay [5], 0.81; in [6], 1.75. The results for the composite z-score in [7], in [9] and in assay [10] were 1.24, 1.74 and 0.0145, respectively. Besides, the z-score in [8] was -1.2 (inactive).
In the case of `CCOC(=O)C[C@H]1[C@H](OC(=O)c2ccc(C(=O)c3ccccc3)cc2)[C@@H](NC(=O)c2ccc3ccccc3n2)c2cc(OCCCO)ccc2N1C(=O)c1ccc2ccccc2n1`, the composite z-score was -0.153 in assay [1]; 0.0772 in assay [2]; -0.16 in assay [3]; 0.56 in assay [4]; 0.876 in [5]; 1 in assay [6]. Also, the composite z-score in assay [7] is 0.421; in assay [9] it was 0.845; in [10], -0.201. Also, in [8], the z-score is -2.18 (inactive).
With `CCCC[C@H]1OB(O)C[C@H]2C1=C(COc1ccccc1)C[C@H]1C(=O)N(Cc3ccccc3)C(=O)[C@H]12`, the composite z-score in assay [1] is -0.331; in assay [2] it was -0.413; in assay [3], -0.0434; in [4] it was 0.418; in [5] it was 0.0238; in assay [6] it was 0.117. In addition, the results for the composite z-score in assay [7], in [9] and in [10] were 1.07, -0.0344 and 0.0623, respectively. In addition, the z-score in [8] is 0.132 (inactive).
In the case of `NC(=O)NCC#Cc1ccc2c(c1)[C@]1(C(=O)N2)[C@H](C(=O)NC[C@H](O)c2ccccc2)[C@H]2C(=O)O[C@H](c3ccccc3)[C@H](c3ccccc3)N2[C@@H]1c1ccccc1OCCO`, the composite z-score in [1] was -0.226; in assay [2], 0.0051; in assay [3] it was -0.0934; in assay [4], 0.0263; in assay [5], -0.686; in [6], 1.21. The composite z-score in [7] was 0.997; in assay [9] it was 0.213; in [10], -0.0994. Also, the z-score in [8] was -0.167 (inactive).
Consider `CN(C)CCCC[C@@H]1NC(=O)[C@@H]2C[C@H](C(=O)NCCCCCN)[C@H](c3ccc(O)cc3)N2C1=O`, for which the composite z-score in assay [1] was 0.591; in [2] it was 0.137; in assay [3] it was -0.043; in [4] it was -0.285; in assay [5] it was 0.235; in assay [6] it was 2.23. The results for the composite z-score in [7], in assay [9] and in assay [10] were 0.293, 0.0993 and -0.0324, respectively. Moreover, the z-score in [8] is -0.926 (inactive).
